Results taken from the supplement of paper PMC13380429.

Test system: Vero E6 infected with SARS-CoV-2
Assay: inhibition of SARS-CoV-2 cytopathic effect; higher = more antiviral protection, active = above 15
Settings: 48 h

Measured: inhibition of SARS-CoV-2 cytopathic effect

FC(F)(F)c1ccc(N2CCNCC2)nc1Cl
inactive: 1 nM 1.34% | 8.33 nM -0.28% | 100 nM 0.72% | 833.33 nM 1.94% | 10000 nM -3.98%

O=P(O)(O)C(Cl)(Cl)P(=O)(O)O [clodronic-acid]
inactive: 1 nM 0.55% | 8.33 nM 0.27% | 100 nM 0.5% | 833.33 nM 2.21% | 10000 nM -1.06%

CCCCOc1cc(C(=O)NCCN(CC)CC)c2ccccc2n1 [cinchocaine]
inactive: 1 nM -2.14% | 8.33 nM -0.71% | 100 nM 1.11% | 833.33 nM 3.8% | 10000 nM 0.77%

CC(N)Cc1c[nH]c2ccc(OCc3cccs3)cc12 (stereo not given)
inactive: 1 nM 0.71% | 8.33 nM -0.24% | 100 nM 0.67% | 833.33 nM -1.65% | 10000 nM -3.56%

O=P(O)(O)C(O)(Cn1ccnc1)P(=O)(O)O [zoledronic-acid]
inactive: 1 nM -0.24% | 8.33 nM 2.18% | 100 nM 1.88% | 833.33 nM 0.51% | 10000 nM -0.12%

C=CC(=O)Nc1cc2c(Nc3ccc(F)c(Cl)c3)ncnc2cc1OCCCN1CCOCC1 [canertinib]
inactive: 1 nM 2.3% | 8.33 nM -2.25% | 100 nM -6.93% | 833.33 nM -13.4% | 10000 nM -20.1%

CN1CCC(=C2c3ccccc3CCn3c(C=O)cnc32)CC1 [alcaftadine]
inactive: 1 nM -1.5% | 8.33 nM 0.26% | 100 nM -2.72% | 833.33 nM 0.36% | 10000 nM -2.28%

CCCc1cc(=O)[nH]c(=S)[nH]1 [propylthiouracil]
inactive: 1 nM 3.65% | 8.33 nM -8.68% | 100 nM 2.66% | 833.33 nM 2.01% | 10000 nM -1.99%

COC(=O)C(c1ccccc1)C1CCCCN1 (stereo not given)
inactive: 1 nM -1.97% | 8.33 nM -1.71% | 100 nM -1.37% | 833.33 nM -1.52% | 10000 nM -0.37%

CO[C@H]1C[C@H](O[C@H]2[C@H](C)O[C@@H](O[C@@H]3/C(C)=C/C[C@@H]4C[C@@H](C[C@]5(C=C[C@H](C)[C@@H](C6CCCCC6)O5)O4)OC(=O)[C@@H]4C=C(C)[C@@H](O)[C@H]5OC/C(=C\C=C\[C@@H]3C)[C@]54O)C[C@@H]2OC)O[C@@H](C)[C@@H]1O [doramectin]
inactive: 1 nM 0.81% | 8.33 nM 1.22% | 100 nM 1.24% | 833.33 nM 0.55% | 10000 nM 2.69%

CCOc1ccc(C(=O)OCCN(CC)CC)cc1 [parethoxycaine]
inactive: 1 nM 0.82% | 8.33 nM -3.01% | 100 nM -2.92% | 833.33 nM -0.3% | 10000 nM -0.09%

OCc1cncc(F)c1 [5-fluoro-3-pyridyl-methanol]
inactive: 1 nM -1.88% | 8.33 nM 0.14% | 100 nM -10.8% | 833.33 nM -0.19% | 10000 nM -2.94%

COc1ccc(-c2cc(=S)ss2)cc1 [anethole-trithione]
inactive: 1 nM 1.7% | 8.33 nM -0.29% | 100 nM 1.29% | 833.33 nM -1.2% | 10000 nM 2.76%

CC(N)C12CC3CC(CC(C3)C1)C2 (stereo not given) [rimantadine]
inactive: 1 nM -2.29% | 8.33 nM -2.48% | 100 nM -4.1% | 833.33 nM -5.56% | 10000 nM -5.71%

Cc1cccc(C)c1-n1c(=O)c2cnc(Nc3ccc(N4CCN(C)CC4)cc3)nc2n2c3ccccc3nc12
inactive: 1 nM -1.2% | 8.33 nM -0.67% | 100 nM -2.31% | 833.33 nM 0.21% | 10000 nM -3.38%

COc1ccc(COc2ccc(Cc3cnc(N)nc3N)cc2OC)cc1
inactive: 1 nM -0.78% | 8.33 nM -1.56% | 100 nM -0.01% | 833.33 nM 0.11% | 10000 nM 0.48%
